Screen size: about 360,000 compounds; about 2,100 (0.58%) were called active. For the sample, actives were picked, then their nearest neighbours and some compounds at random. A number with no mark means an inactive call.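 How the source made its calls: active means inhibition above a per-plate cutoff, the mean of that plate's test compounds plus 3 SD (cut at about 27% in these data); inactive means the rest.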
Target: Muscarinic acetylcholine receptor M5 (Homo sapiens) (UniProt P08912)
Experiment: human M5 muscarinic receptor antagonists, primary screen, CHO cells, Fluo-8 calcium fluorescence (AID 624040);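 further: 0% = acetylcholine EC80 with DMSO and 100% = DMSO without agonist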
Conditions: CHO-hM5 cells, ACh EC80, at 3 µM, hits give high values

Muscarinic acetylcholine receptor M5 (Homo sapiens), sequence (P08912 whole entry, looked up): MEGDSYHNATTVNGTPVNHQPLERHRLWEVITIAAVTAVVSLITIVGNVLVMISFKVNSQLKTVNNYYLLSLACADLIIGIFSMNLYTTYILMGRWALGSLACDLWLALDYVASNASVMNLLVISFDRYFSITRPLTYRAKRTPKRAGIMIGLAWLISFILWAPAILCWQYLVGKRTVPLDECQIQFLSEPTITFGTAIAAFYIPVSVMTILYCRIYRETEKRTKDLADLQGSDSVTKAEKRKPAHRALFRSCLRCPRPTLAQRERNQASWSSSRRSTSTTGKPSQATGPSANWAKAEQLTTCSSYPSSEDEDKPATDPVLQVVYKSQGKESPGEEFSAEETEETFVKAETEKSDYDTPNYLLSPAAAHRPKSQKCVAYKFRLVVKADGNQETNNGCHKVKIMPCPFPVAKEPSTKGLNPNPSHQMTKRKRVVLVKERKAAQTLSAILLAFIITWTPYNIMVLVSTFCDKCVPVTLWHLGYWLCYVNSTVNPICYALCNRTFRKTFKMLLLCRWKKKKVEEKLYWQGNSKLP

Question: For `CCCCCCCCCCCCn1ccc(=N)cc1`, which inhibition is on record?
Answer: 33.9% (active)

Question: How did the inhibition turn out when `Cc1ncoc1C(=O)NCC1=C(c2cccc3ccccc23)C[C@@H]2CC[C@H]1N2Cc1ccco1` was run?
Answer: -3.17%

Question: `Cc1ccc(-c2nn(CCC#N)cc2C(=O)O)cc1C` was tested. Which inhibition did it give?
Answer: 1.31%

Question: For `COC(=O)C[C@H]1CC[C@H]2NC[C@@H](O)COC[C@@H]2O1`, which inhibition is on record?
Answer: 7.66%

Question: `CC1CCCCN1Cc1cccnc1` (stereo not given) was tested. Which inhibition did it give?
Answer: 12.5%

Question: For `CCCC(C)n1[nH]c(=O)c2c1NC(=O)CSC2c1ccc(OC)c(OC)c1` (stereo not given), which inhibition is on record?
Answer: 7.43%

Question: With `Oc1cc2c(cc1CN1CCN(c3ccccc3)CC1)OCO2` as the compound, how does the inhibition read?
Answer: 15.7%

Question: `CC[N+]1(C)CCCC(OC(=O)C(O)(c2ccccc2)c2ccccc2)C1` (stereo not given) was tested. Which inhibition did it give?
Answer: 98.3% (active)

Question: How did the inhibition turn out when `COc1ccc2c(c1O)-c1cccc3c1[C@@H](C2)N(C)CC3` was run?
Answer: -4.83%

Question: Which inhibition does the source give for `CC1CCCN1CCC(C(N)=O)(c1ccccc1)c1ccccc1` (stereo not given) here?
Answer: 99.5% (active)

Question: `CC1C2Cn3c(nc4ccccc43)C1N(C)O2` (stereo not given) was tested. Which inhibition did it give?
Answer: 0.97%

Question: With `CCOC(=O)C1(c2ccccc2)CCN(CC(O)c2ccc(NC(C)=O)cc2)CC1` (stereo not given) as the compound, how does the inhibition read?
Answer: 11.2%

Question: Which inhibition does the source give for `O=C(Cc1ccccc1)N1CCN(C2CCCCCC2)CC1` here?
Answer: 0.09%

Question: How did the inhibition turn out when `CNC(=S)N/N=C1\C2CN3CCN(C2)CC1(c1ccccc1)C3` was run?
Answer: 3.28%

Question: How did the inhibition turn out when `Nc1ccc(C(=O)N/N=C2/CN3CCC2CC3)cc1` was run?
Answer: 6.34%

Question: With `CCCC[N+]1(C)C2CC(OC(=O)C(CO)c3ccccc3)CC1C1OC12` (stereo not given) as the compound, how does the inhibition read?
Answer: 73.3% (active)

Question: Which inhibition does the source give for `CCn1cc(CN2CCCC(C(=O)c3cccc(C(F)(F)F)c3)C2)cn1` (stereo not given) here?
Answer: 12.4%

Question: With `O=c1c2ccccc2nc(/C=C/c2ccco2)n1-c1ccccc1O` as the compound, how does the inhibition read?
Answer: 3.76%

Question: For `COC1=CC=C2[C@H]3Cc4ccc(OC)c5c4[C@@]2(CCN3C)C1O5` (stereo not given in full), which inhibition is on record?
Answer: -5.74%

Question: Which inhibition does the source give for `COc1ccc(C2C=C(C)Oc3c2c(=O)oc2ccccc32)cc1OC` (stereo not given) here?
Answer: 2.6%

— PubChem BioAssay AID624040 (The Scripps Research Institute Molecular Screening Center, 2012)
